Screens: PubChem BioAssay, National Center for Advancing Translational Sciences (NCATS)
IL-1B inflam inh – qHTS for Inhibitors of Inflammasome Signaling: IL-1-beta AlphaLISA Primary Screen. THP-1 LPS/ATP IL-1B secretion, AlphaLISA, 16 h; active compounds read low. activity change, % at 57.5 µM. AID 743279, 2014. 360,000 compounds, 4.7% hits; in the data active = activity change below about -50%; inconclusive = mostly about -30% to -49%
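Secreted IL-1B measured by AlphaLISA bead assay after 16 h compound exposure of THP-1 cells; compounds (final up to 57.5 uM) added 1 h before LPS (250 ng/mL) and ATP (1.25 mM) stimulation; lower signal means less secretion.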
DT40 TDP1 no CPT – qHTS for Inhibitors of human tyrosyl-DNA phosphodiesterase 1 (TDP1): qHTS in cells in absence of CPT | DT40 Tdp1-/- hTDP1 cells, no CPT, ATP luminescence, 48 h | Potency, µM (titrated, usually from 46.2 µM), without a hit: at the top dose activity change, negative = growth inhibition, usual class: inhibitors | 420,000 compounds, 15% hits | AID 686978, 2013; note: potency is the fitted concentration of half-maximal effect; nearly all actives have a fitted effect of over 55% in size
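Growth of hTDP1-complemented DT40 Tdp1-knockout cells is measured by ATP luminescence after at least 48 hr compound exposure at 37 °C, with DMSO substituting for the 20 nM CPT used in the parallel screen.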
HT1080-NT tox – qHTS for induction of synthetic lethality in tumor cells producing 2HG: qHTS for the HT-1080-NT fibrosarcoma cell line; AID 686970, 2013; 360,000 compounds, 1.6% hits; HT-1080-NT fibrosarcoma viability, CellTiter-Glo ATP luminescence, 48 h; Potency, µM (top dose mostly 46.1 µM), without a hit: top-dose activity, negative = less viability, most hits filed as cytotoxic;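 note: NT is the 2HG producing partner of a matched IDH1 knockdown line; potency is the fitted concentration of half-maximal effect; 0% = DMSO-treated cells and -100% = media-only wells without cells; nearly all actives have a fitted effect of over 55% in size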
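Read-out is CellTiter-Glo luminescence after 10 minutes at room temperature, following 48 hours' compound treatment of HT-1080-NT cells (750 cells/well, RPMI, 5% FBS, 37 degrees C).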
DT40 TDP1 CPT – qHTS for Inhibitors of human tyrosyl-DNA phosphodiesterase 1 (TDP1): qHTS in cells in presence of CPT | chicken DT40 Tdp1-/-;hTDP1 cells + 20 nM CPT, ATP luminescence, 48 h | Potency, µM (top dose mostly 46.2 µM), for inactives: at the highest dose activity change, negative = growth inhibition, actives largely listed as inhibitors | 420,000 compounds, 12% hits | AID 686979, 2013; note: potency is the fitted concentration of half-maximal effect; nearly all actives have a fitted effect of over 55% in size
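Chicken DT40 Tdp1-/- cells stably complemented with human TDP1 were seeded at 400 cells/well in medium containing 20 nM camptothecin, exposed to pin-transferred compounds, and grown at 37 °C for at least 48 hr. Viability was read as ATP luminescence.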
HT1080 IDH1KD tx – qHTS for induction of synthetic lethality in tumor cells producing 2HG: qHTS for the HT-1080-IDH1KD cell line | HT-1080 IDH1 knockdown viability, ATP luminescence, 48 h | AID 686971, 2013 | 360,000 compounds, 2% hits | Potency, µM (series often up to 46.1 µM), without a hit: at the highest dose activity, negative = toxicity, actives largely listed as cytotoxic;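 note: potency is the fitted concentration of half-maximal effect; 0% = DMSO wells and -100% = cell-free medium wells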
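% activity derives from luminescence (CellTiter-Glo), normalised to DMSO and no-cell wells. HT-1080-IDH1KD cells, 750/well, had 48 h compound exposure at 37 °C.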
The depositor's hits bear a star. A selection: hits, their analogues and other compounds. The true share with any hit is near 19%. Unless noted, calls come from the whole dose curve; as a rule, active = well fitted curve in the direction sought with a large enough effect; inconclusive = small, poorly fitted or top-dose-only effect, or another doubt; inactive = no such curve, though single readings can be large; an effect the other way counts as inactive or inconclusive. Unless noted, % is set by controls: 0 for no effect and ±100 for the full control effect.

Screening COc1ccc(CCNC(=O)C(=O)NCC(c2ccc3c(c2)OCO3)N2CCOCC2)cc1OC (centres undefined) returned DT40 TDP1 no CPT -24% and DT40 TDP1 CPT -8%.
CC(C)C[C@H](NC(=O)N1CCCCCC1)C(=O)O was read as IL-1B inflam inh 0, DT40 TDP1 no CPT 2%, HT1080-NT tox 1%, DT40 TDP1 CPT 5% and HT1080 IDH1KD tx 9%.
O=S(=O)(N=S(N1CCCCC1)N1CCCCC1)c1ccccc1 was read as IL-1B inflam inh 0, DT40 TDP1 no CPT inconclusive, HT1080-NT tox -2%, DT40 TDP1 CPT 9.2µM* and HT1080 IDH1KD tx 6%.
Screening COc1ccc(C(=O)OCC(=O)Nc2cc(S(=O)(=O)N3CCOCC3)ccc2N2CCCC2)cc1 returned IL-1B inflam inh -64*, DT40 TDP1 no CPT -18%, HT1080-NT tox -16%, DT40 TDP1 CPT 3% and HT1080 IDH1KD tx -7%.
For COc1ccc(NS(=O)(=O)c2cc(NC(=O)c3ccccn3)ccc2OC)cc1Br the results were IL-1B inflam inh -56*, DT40 TDP1 no CPT -4%, HT1080-NT tox -8%, DT40 TDP1 CPT inconclusive and HT1080 IDH1KD tx -9%.
`Nc1ccc(S(=O)(=O)Nc2ccc(C(=O)c3ccccc3)cc2)cc1` gave IL-1B inflam inh inconclusive, DT40 TDP1 no CPT inconclusive, HT1080-NT tox -5%, DT40 TDP1 CPT -27% and HT1080 IDH1KD tx 0%.
`CCC(Sc1nc2ccccc2c2nc(CCc3c(C)n[nH]c3C)nn12)C(=O)Nc1ccccc1F` (centres undefined) gave DT40 TDP1 no CPT -1% and DT40 TDP1 CPT -2%.
COc1cccc(CC(NC(C)=O)C(=O)NC2CCN(S(=O)(=O)c3ccc(NC(C)=O)cc3)CC2)c1OC (centres undefined) was read as IL-1B inflam inh -1, DT40 TDP1 no CPT -5%, HT1080-NT tox 19%, DT40 TDP1 CPT -2% and HT1080 IDH1KD tx 11%.
For CC(C)NCC(O)c1cc(O)cc(O)c1 (centres undefined) the results were IL-1B inflam inh -24, DT40 TDP1 no CPT 2%, HT1080-NT tox 20%, DT40 TDP1 CPT 6% and HT1080 IDH1KD tx 2%.
Screening COc1ccc2[nH]c(=O)c(CN(Cc3cccnc3)Cc3nnnn3CC3CCCO3)cc2c1 (centres undefined) returned IL-1B inflam inh -29, DT40 TDP1 no CPT 3%, HT1080-NT tox 4%, DT40 TDP1 CPT -3% and HT1080 IDH1KD tx 0%.
For Nc1nonc1-c1nc2ccccc2n1Cc1ccc(Br)cc1 the results were DT40 TDP1 no CPT -16% and DT40 TDP1 CPT -20%.
Cc1ccc(NC(=O)CC(=O)Nc2ccc(C)cc2C)c(C)c1 was read as IL-1B inflam inh 11, DT40 TDP1 no CPT 0%, HT1080-NT tox 2%, DT40 TDP1 CPT -11% and HT1080 IDH1KD tx 4%.
Screening CCOc1ccc(NC(=O)CC2C(=O)N(c3ccc(OC)cc3)C(=O)N2C2CCCCC2)cc1 (centres undefined) returned DT40 TDP1 no CPT -24% and DT40 TDP1 CPT -14%.
For O=C(NCCc1ccccc1)c1ccc(-c2cccnc2)c2ccoc12 the results were IL-1B inflam inh -26, DT40 TDP1 no CPT 15µM*, HT1080-NT tox inconclusive, DT40 TDP1 CPT inconclusive and HT1080 IDH1KD tx -2%.
Screening COC(=O)c1cn(C(=O)/C=C/c2ccc(OC)c(OC)c2)c2ccccc12 returned IL-1B inflam inh -69*, DT40 TDP1 no CPT 16µM*, HT1080-NT tox -22%, DT40 TDP1 CPT inconclusive and HT1080 IDH1KD tx inconclusive.
Screening CCCC(=O)Nc1ccc(C(=O)n2ccc(C)n2)cc1 returned IL-1B inflam inh -1, DT40 TDP1 no CPT -14%, HT1080-NT tox 0%, DT40 TDP1 CPT -2% and HT1080 IDH1KD tx 11%.
`O=S(=O)(c1ccc2ccccc2c1)N1CCc2ccccc21` gave IL-1B inflam inh 12, DT40 TDP1 no CPT inconclusive, HT1080-NT tox -15%, DT40 TDP1 CPT inconclusive and HT1080 IDH1KD tx -10%.
C/C(=N\NC(=O)c1ccc(CN2CCc3ccccc3C2)cc1)c1ccccc1O was read as IL-1B inflam inh 163, DT40 TDP1 no CPT 8.2µM*, HT1080-NT tox inconclusive, DT40 TDP1 CPT 12µM* and HT1080 IDH1KD tx 21µM*.
For Clc1ccc2nc(-c3ccccc3)c(CN3CCOCC3)n2c1 the results were IL-1B inflam inh -20, DT40 TDP1 no CPT inconclusive, HT1080-NT tox 9%, DT40 TDP1 CPT inconclusive and HT1080 IDH1KD tx 2%.
Screening CCN1CCCc2cc(CN(CCN3CCOCC3)C(=S)Nc3cc(F)cc(F)c3)ccc21 returned IL-1B inflam inh -13, DT40 TDP1 no CPT 21µM*, HT1080-NT tox 0%, DT40 TDP1 CPT inconclusive and HT1080 IDH1KD tx 1%.
`COc1nc(-c2ccccc2)cc(C(F)(F)F)n1` gave IL-1B inflam inh 13, DT40 TDP1 no CPT -14%, HT1080-NT tox 1%, DT40 TDP1 CPT 0% and HT1080 IDH1KD tx -16%.
COc1ccc2[nH]c(C)cc2c1 was read as DT40 TDP1 no CPT 4% and DT40 TDP1 CPT 1%.
For CCCCCCCCN1C(=O)[C@H](CC(=O)NCc2cccc3ccccc23)C[C@@]2(C(=O)OCC)CCC=C12 the results were IL-1B inflam inh inconclusive, DT40 TDP1 no CPT 21µM*, HT1080-NT tox inconclusive, DT40 TDP1 CPT inconclusive and HT1080 IDH1KD tx inconclusive.
`CC(=O)Nc1ccc2nc(-c3cccs3)[nH]c2c1` gave IL-1B inflam inh 18, DT40 TDP1 no CPT -18%, HT1080-NT tox -3%, DT40 TDP1 CPT -10% and HT1080 IDH1KD tx -6%.
For O=c1nc(-c2ccccc2)nc(-c2ccccc2)[nH]1 the results were IL-1B inflam inh 13, DT40 TDP1 no CPT inconclusive, HT1080-NT tox -15%, DT40 TDP1 CPT 0% and HT1080 IDH1KD tx 3%.
Cc1ccc(/C=C/c2nc3ccccc3c(=O)n2CCc2ccccc2)cc1 was read as IL-1B inflam inh -20, DT40 TDP1 no CPT 16µM*, HT1080-NT tox -19%, DT40 TDP1 CPT inconclusive and HT1080 IDH1KD tx -12%.
`CCCCCCCCN1C(=O)[C@H](CC(=O)NCc2ccc(OC)c(OC)c2)C[C@@]2(C(=O)OC)CCCCC=C12` gave IL-1B inflam inh -58*, DT40 TDP1 no CPT 21µM*, HT1080-NT tox inconclusive, DT40 TDP1 CPT inconclusive and HT1080 IDH1KD tx inconclusive.
For CC(C)(C)c1cc(S(=O)(=O)CCc2ccncc2)cc(C(C)(C)C)c1F the results were IL-1B inflam inh 8, DT40 TDP1 no CPT inconclusive, HT1080-NT tox 4%, DT40 TDP1 CPT -11% and HT1080 IDH1KD tx 1%.
